Results published in PubChem BioAssay (Tox21).
Records with an inconclusive call do not appear. Entries that show only a call come without a potency. More than one record can exist for a structure, and the calls need not agree. The source made the active and inactive calls. Unless noted, calls come from the whole dose curve; as a rule, active = well fitted curve in the direction sought with a large enough effect in the repeat runs; inconclusive = weak or mixed curves; inactive = no such curve, though single readings can be large; an effect the other way counts as inactive or inconclusive.

Tests used:
[1] = qHTS assay for identifying genotoxic compounds that show differential cytotoxicity against isogenic chicken DT40 cell lines with known DNA damage response pathways - wild type cell line (AID 743012); note: nearly all actives have a fitted effect of over 60% in size; note: potency is the fitted concentration of half-maximal effect
Summary of the method: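 First, wild type DT40 cells were plated at 300 per well and equilibrated about 0.5 h at 37 C/5% CO2. Next, compounds in DMSO were added and exposure lasted 40 h. Finally, CellTiter-Glo was added for 30 min at room temperature and luminescence recorded.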

[2] = qHTS assay for identifying genotoxic compounds that show differential cytotoxicity against isogenic chicken DT40 cell lines with known DNA damage response pathways - Rev3 mutant cell line (AID 743014); note: nearly all actives have a fitted effect of over 55% in size; note: potency is the fitted concentration of half-maximal effect
[3] = qHTS assay for identifying genotoxic compounds that show differential cytotoxicity against isogenic chicken DT40 cell lines with known DNA damage response pathways - Rad54/Ku70 mutant cell line (AID 743015); note: nearly all actives have a fitted effect of over 60% in size; note: potency is the fitted concentration of half-maximal effect
[4] = qHTS assay to identify small molecule antagonists of the androgen receptor (AR) signaling pathway - cell viability counter screen (AID 743033; note: nearly all actives have a fitted effect of over 45% in size; note: potency is the fitted concentration of half-maximal effect)
[5] = qHTS assay to identify small molecule antagonists of the androgen receptor (AR) signaling pathway using the MDA cell line - cell viability counter screen (AID 743041; note: nearly all actives have a fitted effect of over 45% in size; note: potency is the fitted concentration of half-maximal effect)
Summary of the method: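 R1881-driven MDA-kb2 AR-luc cells, 3,000/well, were dosed with library compounds for 16 h; cell health came from CellTiter-Fluor fluorescence in the reporter wells.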

[6] = qHTS assay to identify small molecule antagonists of the glucocorticoid receptor (GR) signaling pathway - cell viability counter screen (AID 720693); note: nearly all actives have a fitted effect of over 55% in size
[7] = target: Androgen receptor (Homo sapiens) (UniProt P10275); test: qHTS assay to identify small molecule agonists of the androgen receptor (AR) signaling pathway using the MDA cell line (AID 743040; note: nearly all actives have a fitted effect of over 20% in size)
Summary of the method: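 After a 5 h incubation at 37C and 0% CO2, MDA-kb2 reporter cells were dosed with compounds in DMSO and kept 16 h under the same conditions. Luciferase activity was then read as luminescence with ONE-Glo.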

[8] = target: Androgen receptor (Homo sapiens) (UniProt P10275); test: qHTS assay to identify small molecule antagonists of the androgen receptor (AR) signaling pathway using the MDA cell line (AID 743042; note: nearly all actives have a fitted effect of over 55% in size)
Summary of the method: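 Antagonist mode: compounds plus R1881 agonist added to MDA-kb2 AR-luc cells, incubated 16 h at 37C. Luciferase reporter luminescence quantified, with multiplexed CellTiter-Fluor readout for cell viability.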

[9] = target: Androgen receptor (Homo sapiens) (UniProt P10275); test: qHTS assay to identify small molecule antagonists of the androgen receptor (AR) signaling pathway (AID 743035; active = well fitted inhibition curve with a large enough effect in the signal ratio in the repeat runs, not every such curve was filed as active; the % refers to the signal ratio)
Summary of the method: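 Beta-lactamase FRET read (2 h RT incubation with LiveBLAzer B/G) following 16 h of compound plus R1881 treatment of AR-UAS-bla HEK293 cells, which had been pre-incubated 4 h at 37C.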

[10] = target: Androgen receptor (Homo sapiens) (UniProt P10275); test: qHTS assay to identify small molecule agonists of the androgen receptor (AR) signaling pathway (AID 743036; active = well fitted activation curve with a large enough effect in the signal ratio in the repeat runs, with a control signal flat, not every such curve was filed as active; the % refers to the signal ratio)
Summary of the method: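 Cell-based FRET reporter assay: HEK293 line with a UAS-beta-lactamase construct, compounds added in DMSO, 16 h exposure at 37C, then 2 h substrate step at room temperature and fluorescence intensity read.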

Chain of Androgen receptor (Homo sapiens) (P10275 whole entry, looked up): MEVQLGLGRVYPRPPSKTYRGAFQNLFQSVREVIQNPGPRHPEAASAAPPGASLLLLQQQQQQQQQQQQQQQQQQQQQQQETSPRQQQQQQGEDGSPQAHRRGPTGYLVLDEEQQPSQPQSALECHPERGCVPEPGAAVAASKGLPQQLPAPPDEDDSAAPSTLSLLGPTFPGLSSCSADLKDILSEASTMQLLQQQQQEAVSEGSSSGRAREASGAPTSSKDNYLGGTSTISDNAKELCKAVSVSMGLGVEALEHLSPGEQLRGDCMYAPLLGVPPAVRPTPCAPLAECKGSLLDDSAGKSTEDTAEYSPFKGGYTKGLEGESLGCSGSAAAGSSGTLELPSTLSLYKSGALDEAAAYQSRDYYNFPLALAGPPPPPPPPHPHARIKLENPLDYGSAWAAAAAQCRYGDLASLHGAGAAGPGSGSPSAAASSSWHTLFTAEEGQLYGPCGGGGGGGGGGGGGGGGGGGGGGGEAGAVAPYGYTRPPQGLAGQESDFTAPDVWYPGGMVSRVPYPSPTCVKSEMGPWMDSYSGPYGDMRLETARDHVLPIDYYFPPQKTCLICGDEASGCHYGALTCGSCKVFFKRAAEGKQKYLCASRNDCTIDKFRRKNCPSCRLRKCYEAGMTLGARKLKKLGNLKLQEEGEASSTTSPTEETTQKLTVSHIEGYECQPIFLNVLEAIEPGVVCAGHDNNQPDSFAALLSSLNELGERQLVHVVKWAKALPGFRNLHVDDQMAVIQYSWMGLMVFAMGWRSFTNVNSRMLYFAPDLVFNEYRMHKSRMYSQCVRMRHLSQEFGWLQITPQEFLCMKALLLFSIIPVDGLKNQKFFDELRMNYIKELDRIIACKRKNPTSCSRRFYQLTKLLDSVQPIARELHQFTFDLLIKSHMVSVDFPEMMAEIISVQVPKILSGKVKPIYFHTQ

In the case of C=C(C)c1ccccc1, the Potency [1] is reported as “inactive”, the Potency [2] is reported as “inactive” and the Potency [3] is reported as “inactive”. The Potency [4] was “inactive” and the Potency [5] was “inactive”.

For COc1cc(OC)c2ccc(=O)oc2c1, the Potency [6] was “inactive”, the Potency [3] was 68.6 µM (active) and the Potency [7] was “inactive”. The Potency [5] was “inactive” and the Potency [8] was “inactive”.

For COc1ccc(N)c([N+](=O)[O-])c1, the Potency [1] was “inactive”, the Potency [2] was “inactive” and the Potency [3] was “inactive”. The Potency [4] was “inactive” and the Potency [5] was “inactive”.

For CC(C)OC(=O)c1ccccc1C(=O)OC(C)C, the Potency [6] was “inactive”, the Potency [2] was 43.3 µM (active) and the Potency [5] was “inactive”.

With CS(=O)(=O)c1ccc([C@@H](C[C@H]2CCC(=O)C2)C(=O)Nc2cnccn2)cc1Cl the Potency [6] was “inactive” and the Potency [5] was “inactive”.

In the case of Cc1c(C2(c3cc(Br)c(O)c(Br)c3C)OS(=O)(=O)c3ccccc32)cc(Br)c(O)c1Br, the Potency [1] is reported as 18.8 µM (active), the Potency [2] is reported as 18.8 µM (active) and the Potency [3] is reported as 18.8 µM (active). For the same compound, the Potency [4] was 16.9 µM (active) and the Potency [5] was 23.6 µM (active).

For C1=CCC2CC=CC2C1 (stereo not drawn), the Potency [1] was “inactive”, the Potency [2] was “inactive” and the Potency [3] was “inactive”. The Potency [4] was “inactive”, the Potency [9] was “inactive” and the outcome [10] was “inactive”. For the same compound, the Potency [7] was “inactive”, the Potency [5] was “inactive” and the Potency [8] was “inactive”.

In the case of COc1ccc(CCN(C)CCCN2CCc3cc(OC)c(OC)cc3CC2=O)cc1OC, the Potency [6] is reported as “inactive”, the Potency [2] is reported as “inactive” and the Potency [3] is reported as “inactive”. The Potency [4] was “inactive” and the Potency [5] was “inactive”.

In the case of COc1cc(C(C)=O)ccc1OCCCN1CCC(c2noc3cc(F)ccc23)CC1, the Potency [1] is reported as 11.9 µM (active), the Potency [2] is reported as 18.8 µM (active) and the Potency [3] is reported as 16.8 µM (active). For the same compound, the Potency [4] was “inactive” and the Potency [5] was “inactive”.

For Nc1ccc(N=Nc2ccc(N)cc2)cc1, the Potency [6] was “inactive”, the Potency [2] was “inactive” and the Potency [4] was “inactive”.

For O=C(CCS)OCC(COC(=O)CCS)(COC(=O)CCS)COC(=O)CCS, the Potency [6] was “inactive”, the Potency [2] was “inactive” and the Potency [3] was “inactive”. For the same compound, the Potency [4] was “inactive” and the Potency [5] was “inactive”.

In the case of COc1ccc2nc(S(=O)Cc3ncc(C)c(OC)c3C)[nH]c2c1 (stereo not drawn), the Potency [1] is reported as 21.1 µM (active) and inactive, the Potency [2] is reported as 26.6 µM (active) and inactive and the Potency [3] is reported as 26.6 µM (active). The Potency [4] was “inactive” and the Potency [5] was “inactive”.

In the case of CC/C=C\C/C=C\C/C=C\CCCCCCCC(=O)OCC, the Potency [6] is reported as “inactive”, the Potency [3] is reported as 70.1 µM (active) and the Potency [4] is reported as “inactive”. For the same compound, the Potency [5] was “inactive”.

For Nc1c(Cl)cc(Cl)cc1[N+](=O)[O-], the Potency [6] was “inactive”, the Potency [4] was “inactive” and the Potency [9] was “inactive”. The Potency [7] was “inactive”, the Potency [5] was “inactive” and the Potency [8] was “inactive”.

For CCN(CC)CCOC(=O)C(c1ccccc1)c1ccccc1, the Potency [6] was “inactive”, the Potency [4] was “inactive” and the Potency [5] was “inactive”.

In the case of CSCC[C@H](NC(=O)[C@H](Cc1c[nH]c2ccccc12)NC(=O)CCNC(=O)OC(C)(C)C)C(=O)N[C@@H](CC(=O)O)C(=O)N[C@@H](Cc1ccccc1)C(N)=O, the Potency [1] is reported as “inactive”, the Potency [2] is reported as “inactive” and the Potency [3] is reported as “inactive”. For the same compound, the Potency [4] was “inactive” and the Potency [5] was “inactive”.

In the case of CC(C)(O)c1coc(S(=O)(=O)NC(=O)Nc2c3c(cc4c2CCC4)CCC3)c1, the Potency [6] is reported as “inactive”, the Potency [4] is reported as “inactive” and the Potency [5] is reported as “inactive”.

In the case of CC(=O)OC(C)C[N+](C)(C)C (stereo not drawn), the Potency [6] is reported as “inactive”, the Potency [2] is reported as “inactive” and the Potency [3] is reported as “inactive”. For the same compound, the Potency [4] was “inactive” and the Potency [5] was “inactive”.

In the case of O=C(O)c1cccc(C[C@@H]2COc3ccc(OCc4nc5cc(F)ccc5s4)cc3[C@@H]2O)c1, the Potency [6] is reported as “inactive”, the Potency [2] is reported as 68.7 µM (active) and the Potency [5] is reported as “inactive”.

For Oc1ccc2c(c1)Cc1ccccc1-2, the Potency [6] was “inactive” and the Potency [5] was “inactive”.

In the case of CC(=O)Oc1cccc(O)c1, the Potency [1] is reported as “inactive”, the Potency [2] is reported as “inactive” and the Potency [3] is reported as “inactive”. For the same compound, the Potency [4] was “inactive” and the Potency [5] was “inactive”.

In the case of O=C(O)CCC(=O)OC[C@@H](NC(=O)C(Cl)Cl)[C@H](O)c1ccc([N+](=O)[O-])cc1, the Potency [6] is reported as “inactive”, the Potency [2] is reported as “inactive” and the Potency [4] is reported as “inactive”. For the same compound, the Potency [5] was “inactive”.

In the case of CCN(Cc1cccc(S(=O)(=O)O)c1)c1ccc(C(=C2C=CC(=[N+](CC)Cc3cccc(S(=O)(=O)O)c3)C=C2)c2ccc(O)cc2S(=O)(=O)[O-])cc1, the Potency [1] is reported as 10.5 µM (active) and the Potency [2] is reported as 9.32 µM (active).

For Cc1ccccc1S(N)(=O)=O, the Potency [6] was “inactive”, the Potency [2] was “inactive” and the Potency [3] was “inactive”. The Potency [4] was “inactive” and the Potency [5] was “inactive”.

In the case of CNC1CCCN(c2c(F)cc3c(=O)c(C(=O)O)cn(C4CC4)c3c2OC)C1 (stereo not drawn), the Potency [6] is reported as “inactive”, the Potency [3] is reported as “inactive” and the Potency [4] is reported as “inactive”. For the same compound, the Potency [5] was “inactive”.

In the case of Nc1nc2ccc(OC(F)(F)F)cc2s1, the Potency [6] is reported as “inactive” and the Potency [5] is reported as “inactive”.

In the case of COC(=O)c1sccc1S(N)(=O)=O, the Potency [6] is reported as “inactive”, the Potency [4] is reported as “inactive” and the Potency [5] is reported as “inactive”.

In the case of O=C(C(=O)c1ccco1)c1ccco1, the Potency [6] is reported as “inactive”, the Potency [3] is reported as “inactive” and the Potency [4] is reported as “inactive”. For the same compound, the Potency [9] was “inactive”, the outcome [10] was “inactive” and the Potency [7] was “inactive”. For the same compound, the Potency [5] was “inactive” and the Potency [8] was “inactive”.

For c1ccc(CNc2ncnc3c2ncn3C2CCCCO2)cc1 (stereo not drawn), the Potency [6] was “inactive”, the Potency [4] was “inactive” and the Potency [5] was “inactive”.

In the case of CCOCCC(=O)OCC, the Potency [1] is reported as “inactive”, the Potency [2] is reported as “inactive” and the Potency [3] is reported as “inactive”. The Potency [4] was “inactive” and the Potency [5] was “inactive”.

With C=C(C)C(=O)OCCC(F)(F)C(F)(F)C(F)(F)C(F)(F)C(F)(F)C(F)(F)F the Potency [1] was “inactive”, the Potency [3] was “inactive” and the Potency [5] was “inactive”.

With C=Cc1ccc(OC(C)=O)cc1 the Potency [1] was “inactive”, the Potency [2] was “inactive” and the Potency [3] was “inactive”. The Potency [9] was “inactive”, the outcome [10] was “inactive” and the Potency [7] was “inactive”. For the same compound, the Potency [5] was “inactive” and the Potency [8] was “inactive”.

For Cc1ccc(NC(=O)N(C)C)cc1NC(=O)N(C)C, the Potency [1] was “inactive”, the Potency [3] was “inactive” and the Potency [4] was “inactive”. The Potency [5] was “inactive”.

For CO[C@@H]1[C@@H](OC)[C@H](C)[C@@](O)(CC(=O)O)O[C@H]1[C@H](C)[C@H]1O[C@@]2(CC[C@@](C)([C@H]3CC[C@@](C)([C@@H]4O[C@@H]([C@H]5O[C@](C)(O)[C@H](C)C[C@@H]5C)C[C@@H]4OC4C[C@H](OC)[C@@H](OC)[C@H](C)O4)O3)O2)C[C@H](O)[C@H]1C (stereo partly drawn), the Potency [1] was 0.168 µM (active), the Potency [2] was 0.15 µM (active) and the Potency [3] was 0.211 µM (active). For the same compound, the Potency [5] was 1.06 µM (active).

For CNc1c2c(nn1C)CCCC2, the Potency [2] was “inactive”, the Potency [3] was “inactive” and the Potency [4] was “inactive”. The Potency [5] was “inactive”.

With O=C(/C=C/c1ccc([N+](=O)[O-])cc1)c1ccccc1 the Potency [2] was “inactive”, the Potency [3] was “inactive” and the Potency [4] was “inactive”. For the same compound, the Potency [5] was “inactive”.

In the case of O=C1c2ccccc2C(=O)c2c(O)ccc(O)c21, the Potency [2] is reported as “inactive”, the Potency [3] is reported as 7.7 µM (active) and the Potency [4] is reported as “inactive”. The Potency [5] was “inactive”.

In the case of [Cl][Nd]([Cl])[Cl], the Potency [3] is reported as “inactive”, the Potency [4] is reported as “inactive” and the Potency [5] is reported as “inactive”.
